Results: PubChem BioAssay AID434958 (Southern Research Specialized Biocontainment Screening …, 2010)
The campaign covered roughly 1,200 compounds. About 400 (33%) were called active. How the calls were made is not given here. Only a sample is shown. Measured potencies and affinities stand elsewhere.

Assay: mammalian cell cytotoxicity, dose response, cytotoxicity control (AID 434958);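 further: cells exposed to compound for 72 hours before readout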
Details: cytotoxicity counter-screen; series mostly up to 40 µM; viability: at the top concentration

Row | Compound | viability
1 | CCCC(=O)Nc1nc(-c2ccccc2)ns1 | 96.2% (inactive)
2 | Cc1ccc(C)c(S(=O)(=O)N2CCN(CC(=O)NC(C)c3ccccc3)CC2)c1 (centres undefined) | 91.4% (inactive)
3 | O=c1oc(-c2ccccc2F)nc2scc(-c3ccccc3)c12 | 94.1% (inactive)
4 | Cc1ccc(C2=NN(C(=O)CN3C(=O)c4ccccc4S3(=O)=O)C(c3ccco3)C2)cc1 (centres undefined) | 82.9% (inactive)
5 | COCCOC(=O)c1c(C)oc2ccc(OCc3cc(C(=O)OC)oc3C)cc12 | 90.5% (inactive)
6 | Cc1sc2nc(C(C)Nc3ccccc3N3CCOCC3)[nH]c(=O)c2c1C (centres undefined) | 88.9% (inactive)
7 | CCCc1cc(NC(=O)COC(=O)c2nccnc2N)n(-c2ccccc2)n1 | 102% (inactive)
8 | CC(C)CCN1CC(O)=C(c2nc3ccccc3[nH]2)C1=N | 84.1% (inactive)
9 | O=C(Nc1nnc(-c2ccc3c(c2)OCCO3)o1)C1CCCCC1 | 89.3% (inactive)
10 | O=C(Nc1nc(-c2ccc3c(c2)OCCO3)cs1)c1ccc(S(=O)(=O)N2CCCCC2)cc1 | 91.1% (inactive)
11 | CCSc1nnc(NC(=O)CSc2nccn2-c2cccc(C)c2)s1 | 102% (inactive)
12 | Cc1c(C(=O)NCCC2=CCCCC2)sc2ncnc(N3CCCCC3C)c12 (centres undefined) | 82.1% (inactive)
13 | Cc1cc(C)c(NC(=O)CC(C)(C)C)c(Cl)c1 | 96.5% (inactive)
14 | COc1ccc(OC)c(NC(=O)CS(=O)(=O)c2ccccc2)c1 | 96.5% (inactive)
15 | Cc1ccc(OCC(=O)Nc2ccc(-c3nc4ncccc4o3)cc2)c(C)c1 | 103% (inactive)
16 | Cc1cc(C)c2oc(-c3ccc(Cl)c(NC(=O)c4ccc(C#N)cc4F)c3)nc2c1 | 86.5% (inactive)
17 | CCc1ccc(NC(=S)Nc2ccc3cn[nH]c3c2)cc1 | 101% (inactive)
18 | O=C(COC(=O)c1ccc(Cl)cc1[N+](=O)[O-])NNC(=O)c1cccs1 | 107% (inactive)
19 | NC(=S)N/N=C/c1ccc([N+](=O)[O-])cc1 | 106% (inactive)
20 | NNC(=S)NC1CC2CC1C1C=CCC21 (centres undefined) | 91.1% (inactive)
21 | CCc1nc2scc(-c3cccs3)c2c(=O)o1 | 111% (inactive)
22 | Cc1c(-c2ccncc2)oc2ccc(Br)cc2c1=O | 95.4% (inactive)
23 | Cc1ccc2c(Cl)cc(Cl)c(OCc3c(C)noc3C)c2n1 | 94.7% (inactive)

Row | Compound | viability
24 | O=C(N/N=C/c1ccc(OC(=O)c2ccc3c(c2)OCO3)cc1)c1cncc(Br)c1 | 97.2% (inactive)
25 | Cc1ccc(/C=N\NC(=O)c2csnn2)cc1 | 95.1% (inactive)
26 | Cc1cccc(C)c1NC(=O)C1CC2CCC1C2 (centres undefined) | 100% (inactive)
27 | COC(=O)c1c(NC(=O)c2ccc(C)cc2)csc1C | 94.8% (inactive)
28 | Cc1ccc(C)c(N2CCN(CC3CC=CCC3)CC2)c1 (centres undefined) | 97.1% (inactive)
29 | Cc1cc(Br)ccc1NC(=O)c1ccccc1-c1ccccc1 | 90.7% (inactive)
30 | O=C(COC(=O)C1CC1)NCc1ccccc1Cl | 109% (inactive)
31 | Cc1ccc(C2=N/C(=C\c3cccc(F)c3)C(=O)O2)cc1 | 93.8% (inactive)
32 | COC(=O)c1sc(-c2ccc(C(C)(C)C)cc2)cc1NC(=O)CCC(=O)O | 84.9% (inactive)
33 | O=C(COc1ccc(Cl)cc1)OCC(=O)N1CCCCCC1 | 99.3% (inactive)
34 | Cc1ccc(C)c(-n2c(-c3ccco3)n[nH]c2=S)c1 | 105% (inactive)
35 | O=C(NN1C(=O)c2cc(Br)ccc2NC1c1ccccc1Cl)c1ccncc1 (centres undefined) | 85.9% (inactive)
36 | CCOc1ccc(-c2nnc(-c3ccc(OC)cc3)o2)cc1 | 91.7% (inactive)
37 | COc1ccc2cc(C3=CCCCC3)ncc2c1 | 97.6% (inactive)
38 | COc1cccc(/C=C/c2[nH]c(=O)[nH]c(=O)c2[N+](=O)[O-])c1O | 108% (inactive)
39 | COc1ccc(-c2cc(C(N)=O)nc(N3CCCCCC3)n2)cc1 | 95.8% (inactive)
40 | O=c1oc(-c2cccs2)nc2sc3c(c12)CCCC3 | 96.4% (inactive)
41 | N#Cc1cc2c(nc1SCC(=O)Nc1sc3c(c1C#N)CCC3)CCCC2 | 88.3% (inactive)
42 | CC(C(=O)Nc1sc2c(c1C(=O)NCc1ccco1)CCCC2)N1C(=O)c2ccccc2C1=O (centres undefined) | 81.9% (inactive)
43 | O=c1oc(-c2ccco2)nc2sc3c(c12)CCCCC3 | 98.2% (inactive)
44 | O=C(Cn1cnc2sc3c(c2c1=O)CCCC3)NCC(=O)Nc1ccccc1F | 106% (inactive)
45 | COc1ccccc1C(=O)Nc1sc2c(c1C(=O)NCc1ccco1)CCCC2 | 84.7% (inactive)
46 | CCOc1nnnc2c1sc1nc(N3CCOCC3)c3c(c12)CCCC3 | 86.5% (inactive)

Row | Compound | viability
47 | Fc1ccc(C2Nc3cccc4cccc(c34)N2)cc1 | 87% (inactive)
48 | CCC(CC)C(=O)Nc1ccc(Sc2ccc([N+](=O)[O-])cc2)cc1 | 85.5% (inactive)
49 | Cc1nc(S/C(=C\c2ccc(OCc3ccccc3Cl)cc2)C(=O)O)n[nH]1 | 86.2% (inactive)
50 | CCn1nnnc1SCC(=O)c1ccc(C)cc1C | 105% (inactive)
51 | CSc1ccccc1C(=O)Nc1ccc2c(c1)OCCO2 | 86.6% (inactive)
52 | O=C(NN=C1CCCC1)c1cccs1 | 97.9% (inactive)
53 | COc1ccc(/C=N/Nc2nc(-c3ccc(C)cc3)c(NC(C)=O)s2)cc1OC | 85.2% (inactive)
54 | CC(C)OCc1c(C(=O)Nc2nccs2)oc2ccccc12 | 84.7% (inactive)
55 | COc1ccc(-c2cc(C(F)F)nc(-n3nc(C)cc3C)n2)cc1 | 109% (inactive)
56 | Cc1onc(-c2c(Cl)cccc2Cl)c1/C(N)=N/OC(=O)C1CC1 | 104% (inactive)
57 | CCOc1ccc2cc(S(=O)(=O)N3CCCCC3)ccc2c1 | 90.6% (inactive)
58 | COc1cccc(-n2c([S-])c(C(=O)Nc3ccc(S(=O)(=O)N4CCOCC4)cc3)[n+]3cc(C(N)=O)ccc23)c1 | 93.7% (inactive)
59 | S=C(Nc1ccc(Cl)cc1)c1nc2ccccc2s1 | 98.3% (inactive)
60 | COc1ccc(NC(=O)CSc2nncn2C)c([N+](=O)[O-])c1 | 97% (inactive)
61 | O=C(/C=C/c1ccccc1)NC1CC2CCC1C2 (centres undefined) | 103% (inactive)
62 | CC1(c2ccc([N+](=O)[O-])cc2)NC(=O)N(CC(=O)c2ccc3c(c2)OCO3)C1=O (centres undefined) | 96.8% (inactive)
63 | O=C(CSc1n[nH]c(=O)n1C1CC1)c1ccc2c(c1)OCCO2 | 94.2% (inactive)
64 | O=S(=O)(Nc1ccccc1)c1ccc2c(c1)CCO2 | 93.8% (inactive)
65 | Cc1ccc(-c2nc3[nH]c(=O)cc(NC(=O)C(C)C)n3n2)cc1 | 112% (inactive)
66 | COCCNC(=S)N/N=C(\C)c1cccc(OC)c1 | 94.5% (inactive)
67 | CCOCC(=O)Nc1ccc(F)c(F)c1 | 98.5% (inactive)
68 | O=C(CC12CC3CC(CC(C3)C1)C2)NCc1ccc(F)cc1 | 94% (inactive)
69 | O=c1c2c(nc3n1CCCCC3)sc1c(O)c(Br)ccc12 | 89.9% (inactive)

Row | Compound | viability
70 | COc1ccc(-c2csc(/C=C/c3ccc4c(c3)OCO4)n2)cc1OC | 103% (inactive)
71 | COc1cc(NC(=O)c2ccc(Cl)cc2)c(OC)cc1NC(=O)CN1CCOCC1 | 94.5% (inactive)
72 | Cc1ccccc1NC(=O)c1ccc(CN(c2ccccc2)S(=O)(=O)c2ccccc2)cc1 | 86.9% (inactive)
73 | CN(C)S(=O)(=O)c1ccc(NC(=O)c2cc3ccccc3o2)cc1 | 94.6% (inactive)
74 | CNC(=O)Nc1cccc(-c2cc(-c3c(Cl)cccc3Cl)no2)c1 | 84.4% (inactive)
75 | O=c1oc(-c2ccccc2)nc2sc3c(c12)CCC3 | 96.8% (inactive)
76 | C=CCn1cc(C(=O)NCCCOC)c(=O)c2cc(S(=O)(=O)N(CC)CC)ccc21 | 90.7% (inactive)
77 | CC(OC(=O)c1ccc([N+](=O)[O-])o1)C(=O)NC1CCCCC1C (centres undefined) | 90.8% (inactive)
78 | C#CCOc1c(Cl)cc(/C=N/NC(N)=S)cc1OCC | 96.7% (inactive)
79 | BrC(=C\c1ccccc1)/C=N/N1CCN(c2ccccn2)CC1 | 104% (inactive)
80 | Cc1ccc(C(=O)N2CCC3(CC2)Oc2ccc(F)cc2C(=O)C32CC(c3cccnc3)=NO2)s1 (centres undefined) | 98.1% (inactive)
81 | O=C(Nc1c2c(nc3ccccc13)CCCC2)c1ccccc1F | 108% (inactive)
82 | COc1ccc(C(=O)Nc2ccc3nc(N4CCCCC4)cc(C)c3c2)c(OC)c1 | 94.4% (inactive)
83 | COc1ccc(-c2sc3cc(OC)c(OC)cc3c2C#CCCO)cc1 | 89.1% (inactive)
84 | CCN(CC(=O)Nc1ccccc1OC)C(=O)c1cc(S(=O)(=O)N2CCCCCC2)ccc1OC | 95.8% (inactive)
85 | C/C(=N\NC(=S)NCc1ccccc1)c1cccc(Br)c1 | 95.1% (inactive)
86 | O=C(COc1cccc2cccnc12)N/N=C/c1ccc(O)cc1 | 95.2% (inactive)
87 | O=C(Cc1cccc2ccccc12)N/N=C/c1ccc(O)c([N+](=O)[O-])c1 | 99.7% (inactive)
88 | CN(C)c1ccc(S(=O)(=O)NCC(=O)OCC(=O)Nc2cccc(Cl)c2)cc1[N+](=O)[O-] | 96.4% (inactive)
89 | O=C(NCc1nc2ncc(Br)cc2[nH]1)c1ccccc1 | 94.1% (inactive)
